Data taken from PubChem BioAssay (EPA / NIEHS).
Inconclusive results are not listed. The source holds several records for some structures; these can differ, active in one and inactive in another. Activity calls are given as the source filed them. Rule for the calls, unless noted: active = hit-call score of the fitted dose curve at least 0.9, where 1 is the maximum; inactive = score below 0.9.

How the values were obtained:
[1] = target: Myc proto-oncogene protein (Homo sapiens) (UniProt P01106); assay: ATG_Myc_CIS: Attagene CIS-FACTORIAL HepG2 Assay for human Myelocytomatosis (Myc) Proto-Oncogene Transcription Factor (AID 2282990); conditions: HepG2, Attagene cis-reporter transcription factor activity; actives raise or lower the signal
Sequence of Myc proto-oncogene protein (Homo sapiens) (P01106 whole entry, looked up): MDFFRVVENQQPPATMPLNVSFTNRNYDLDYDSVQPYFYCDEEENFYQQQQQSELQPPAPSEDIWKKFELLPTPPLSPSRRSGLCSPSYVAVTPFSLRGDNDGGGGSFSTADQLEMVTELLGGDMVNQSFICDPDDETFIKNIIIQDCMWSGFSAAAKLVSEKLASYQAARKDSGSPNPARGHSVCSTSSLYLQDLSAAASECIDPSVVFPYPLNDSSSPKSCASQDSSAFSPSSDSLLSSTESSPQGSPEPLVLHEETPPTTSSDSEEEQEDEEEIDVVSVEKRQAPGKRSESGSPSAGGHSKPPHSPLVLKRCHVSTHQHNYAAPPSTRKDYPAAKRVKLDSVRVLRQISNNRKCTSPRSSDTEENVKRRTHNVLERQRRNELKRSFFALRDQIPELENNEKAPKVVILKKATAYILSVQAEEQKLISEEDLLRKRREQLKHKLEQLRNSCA
Outline: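 DMSO-normalised, bidirectionally fitted reporter mRNA signal. HepG2 cells transfected with cis reporter constructs, treated 24 h; transcripts detected by RT-PCR, 6-FAM primer extension and CE.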

[2] = ATG_NF_kB_CIS: Attagene CIS-FACTORIAL HepG2 Assay for human Nuclear Factor Kappa B (NF-kB) (AID 2282991); conditions: HepG2 Attagene cis-factorial NF-kB reporter mRNA; actives raise or lower the signal
Outline: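 Fluorescence of labelled RT-PCR products separated by capillary electrophoresis gives reporter mRNA levels from transfected HepG2 cells exposed 24 h; values are fitted in both directions relative to DMSO.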

[3] = ATG_NRF2_ARE_CIS: Attagene CIS-FACTORIAL HepG2 Assay for human Nuclear Factor Erythroid 2 Related Factor 2 (NFR2) response to Antioxidant Response Elements (ARE) (AID 2282992); conditions: HepG2 Attagene ARE/NRF2 reporter, transcription factor activity; actives raise or lower the signal
Outline: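 Endogenous transcription factor activity read out as reporter transcript levels (RT-PCR plus capillary electrophoresis, fluorescence) in transiently transfected HepG2 cells. Measured at 24 h after dosing; gain or loss of signal fitted versus DMSO.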

[4] = ATG_Oct_MLP_CIS: Attagene CIS-FACTORIAL HepG2 Assay for human Octamer-Binding Transcription Factor (Oct) (AID 2282993); conditions: HepG2 Attagene cis-factorial Oct reporter, mRNA; actives raise or lower the signal
Outline: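 Readout is reporter transcript level from RT-PCR with fluorescent primer extension and capillary electrophoresis, fitted in both directions against DMSO. Transfected HepG2 reporter units report endogenous factor activity after 24 h dosing.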

[5] = target: Peroxisome proliferator-activated receptor gamma (Homo sapiens) (UniProt P37231); assay: ATG_PPARg_TRANS: Attagene TRANS-FACTORIAL HepG2 Assay for human Peroxisome Proliferator-activated Receptor-gamma (PPARg) (AID 2283007; active = hit-call score of the fitted dose curve at least 0.9, where 1 is the maximum)
Sequence of Peroxisome proliferator-activated receptor gamma (Homo sapiens) (P37231 whole entry, looked up): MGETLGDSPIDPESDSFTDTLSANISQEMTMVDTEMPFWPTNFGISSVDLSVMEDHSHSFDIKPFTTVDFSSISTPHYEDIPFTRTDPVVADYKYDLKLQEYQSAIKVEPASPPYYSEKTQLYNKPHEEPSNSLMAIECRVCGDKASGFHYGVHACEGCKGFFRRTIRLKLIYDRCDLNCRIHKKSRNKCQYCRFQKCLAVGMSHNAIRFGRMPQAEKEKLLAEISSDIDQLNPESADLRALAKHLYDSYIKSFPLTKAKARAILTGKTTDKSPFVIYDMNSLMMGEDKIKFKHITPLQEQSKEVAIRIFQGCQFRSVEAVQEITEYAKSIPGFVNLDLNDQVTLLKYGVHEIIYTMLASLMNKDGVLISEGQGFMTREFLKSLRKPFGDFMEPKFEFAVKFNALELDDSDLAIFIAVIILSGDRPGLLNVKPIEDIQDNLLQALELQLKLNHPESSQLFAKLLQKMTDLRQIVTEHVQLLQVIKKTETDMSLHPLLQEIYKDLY
Outline: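 Twenty-four hours after chemical dosing of transiently transfected HepG2 cells, isolated RNA was converted to cDNA, reporter sequences amplified and 6-FAM-labelled, then HpaI-digested and analysed by capillary electrophoresis. Signal increase against DMSO was fitted.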

[6] = target: Nuclear receptor subfamily 1 group I member 2 (Homo sapiens) (UniProt O75469); assay: ATG_PXR_TRANS: Attagene TRANS-FACTORIAL HepG2 Assay for human Pregnane X Receptor (PXR) (AID 2283008; active = hit-call score of the fitted dose curve at least 0.9, where 1 is the maximum)
Sequence of Nuclear receptor subfamily 1 group I member 2 (Homo sapiens) (O75469 whole entry, looked up, the tested form may be a part): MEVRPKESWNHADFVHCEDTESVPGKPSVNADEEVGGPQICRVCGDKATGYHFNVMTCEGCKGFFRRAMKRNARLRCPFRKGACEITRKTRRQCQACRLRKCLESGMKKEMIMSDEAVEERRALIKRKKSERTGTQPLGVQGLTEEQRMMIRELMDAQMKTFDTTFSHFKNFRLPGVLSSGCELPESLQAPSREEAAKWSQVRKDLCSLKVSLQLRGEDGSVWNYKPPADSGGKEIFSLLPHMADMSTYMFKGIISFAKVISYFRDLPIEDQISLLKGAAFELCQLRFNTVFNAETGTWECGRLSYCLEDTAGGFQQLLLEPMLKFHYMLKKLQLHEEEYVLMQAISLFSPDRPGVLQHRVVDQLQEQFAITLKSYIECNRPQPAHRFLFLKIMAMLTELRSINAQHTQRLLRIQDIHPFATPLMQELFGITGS
Outline: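 Transactivation by exogenous PXR–GAL4 fusion measured as reporter transcript induction after 24 h compound treatment of transfected human HepG2 cells. Read-out via RT-PCR and capillary electrophoresis of labelled fragments, fitted upward relative to DMSO.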

[7] = target: human Retinoic Acid Receptor beta (RARb), RARB (gene 5915) (UniProt P10826); assay: ATG_RARb_TRANS: Attagene TRANS-FACTORIAL HepG2 Assay for human Retinoic Acid Receptor beta (AID 2283004; active = hit-call score of the fitted dose curve at least 0.9, where 1 is the maximum)
Sequence of human Retinoic Acid Receptor beta (RARb), RARB (gene 5915) (P10826 whole entry, looked up, the tested form may be a part): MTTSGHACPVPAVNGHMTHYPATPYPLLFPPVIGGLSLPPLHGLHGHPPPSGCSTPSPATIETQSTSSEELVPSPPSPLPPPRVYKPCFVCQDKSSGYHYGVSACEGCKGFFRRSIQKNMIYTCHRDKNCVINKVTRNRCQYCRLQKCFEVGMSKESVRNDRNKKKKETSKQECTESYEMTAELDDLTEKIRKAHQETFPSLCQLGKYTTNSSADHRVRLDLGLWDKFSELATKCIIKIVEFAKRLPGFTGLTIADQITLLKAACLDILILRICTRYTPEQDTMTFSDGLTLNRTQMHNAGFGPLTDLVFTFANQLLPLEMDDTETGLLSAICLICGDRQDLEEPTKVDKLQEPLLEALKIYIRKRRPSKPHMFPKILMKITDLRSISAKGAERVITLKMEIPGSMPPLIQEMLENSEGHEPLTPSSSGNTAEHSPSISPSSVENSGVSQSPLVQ
Outline: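 HepG2 cells transiently transfected with multiplexed GAL4-UAS reporter units expressing chimeric NR–Gal4 fusions; 24 h compound exposure. Reporter mRNA quantified by RT-PCR, 6-FAM labelling, HpaI digestion and capillary electrophoresis; gain-of-signal fitted against DMSO baseline.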

[8] = target: Retinoic acid receptor alpha (Homo sapiens) (UniProt P10276); assay: ATG_RARa_TRANS: Attagene TRANS-FACTORIAL HepG2 Assay for human Retinoic Acid Receptor alpha (RARa) (AID 2283005; active = hit-call score of the fitted dose curve at least 0.9, where 1 is the maximum)
Sequence of Retinoic acid receptor alpha (Homo sapiens) (P10276 whole entry, looked up, the tested form may be a part): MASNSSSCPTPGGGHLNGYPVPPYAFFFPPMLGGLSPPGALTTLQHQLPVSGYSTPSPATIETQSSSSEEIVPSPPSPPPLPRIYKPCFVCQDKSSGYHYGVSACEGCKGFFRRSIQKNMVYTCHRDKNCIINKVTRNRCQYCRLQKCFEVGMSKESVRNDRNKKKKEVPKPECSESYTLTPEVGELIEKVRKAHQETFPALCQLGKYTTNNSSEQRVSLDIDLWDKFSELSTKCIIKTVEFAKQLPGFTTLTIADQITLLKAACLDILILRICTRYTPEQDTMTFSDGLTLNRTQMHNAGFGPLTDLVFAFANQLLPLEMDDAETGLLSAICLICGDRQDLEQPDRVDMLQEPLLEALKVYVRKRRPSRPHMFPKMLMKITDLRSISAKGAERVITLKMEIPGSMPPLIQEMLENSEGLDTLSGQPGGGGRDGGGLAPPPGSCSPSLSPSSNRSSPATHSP
Outline: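 HepG2 cells transiently transfected with multiple reporter units expressing chimeric RARα-GAL4 fusion, with GAL4-UAS-driven reporters. After 24 h compound exposure, reporter mRNA induction quantified by RT-PCR and capillary electrophoresis with fluorescent labeling; gain-of-signal fitted relative to DMSO control.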

[9] = target: human Retinoic Acid Receptor gamma (RARg), RARG (gene 5916) (UniProt P13631); assay: ATG_RARg_TRANS: Attagene TRANS-FACTORIAL HepG2 Assay for human Retinoic Acid Receptor gamma (RARg) (AID 2283009; active = hit-call score of the fitted dose curve at least 0.9, where 1 is the maximum)
Outline: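 Readout: reporter transcript levels via RT-PCR, 6-FAM primer-extension labelling, HpaI digestion and capillary electrophoresis. Cells: HepG2 carrying transfected RARg-GAL4 chimera plus UAS reporter set. Dosing 24 h; DMSO negative control.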

[10] = target: human Peroxisome Proliferator-activated Receptor delta (PPARd), PPARD (gene 5467) (UniProt Q03181); assay: ATG_PPARd_TRANS: Attagene TRANS-FACTORIAL HepG2 Assay for human Peroxisome Proliferator-activated Receptor delta (PPARd) (AID 2283002; active = hit-call score of the fitted dose curve at least 0.9, where 1 is the maximum)
Sequence of human Peroxisome Proliferator-activated Receptor delta (PPARd), PPARD (gene 5467) (Q03181 whole entry, looked up, the tested form may be a part): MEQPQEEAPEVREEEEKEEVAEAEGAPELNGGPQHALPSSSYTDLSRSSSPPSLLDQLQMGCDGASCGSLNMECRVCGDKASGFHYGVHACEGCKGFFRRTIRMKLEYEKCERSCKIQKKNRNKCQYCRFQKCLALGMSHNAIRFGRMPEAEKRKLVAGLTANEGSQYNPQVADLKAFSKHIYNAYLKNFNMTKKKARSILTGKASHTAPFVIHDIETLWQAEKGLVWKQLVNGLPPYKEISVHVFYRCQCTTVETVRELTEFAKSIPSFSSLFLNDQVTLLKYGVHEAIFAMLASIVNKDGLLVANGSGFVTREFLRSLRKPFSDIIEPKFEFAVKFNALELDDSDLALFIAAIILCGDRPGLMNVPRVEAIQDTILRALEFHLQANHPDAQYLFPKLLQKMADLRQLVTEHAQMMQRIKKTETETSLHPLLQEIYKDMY
Outline: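 Measured quantity: GAL4-UAS reporter transcript induction in HepG2 after 24 h chemical dosing, with NR-Gal4 chimeras supplied by transient transfection. Detection by RT-PCR and capillary electrophoresis; upward fit against DMSO.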

[11] = target: human RAR-related Orphan Receptor beta (RORb), RORB (gene 6096) (UniProt Q92753); assay: ATG_RORb_TRANS: Attagene TRANS-FACTORIAL HepG2 Assay for human RAR-related Orphan Receptor beta (RORb) (AID 2283010; active = hit-call score of the fitted dose curve at least 0.9, where 1 is the maximum)
Sequence of human RAR-related Orphan Receptor beta (RORb), RORB (gene 6096) (Q92753 whole entry, looked up, the tested form may be a part): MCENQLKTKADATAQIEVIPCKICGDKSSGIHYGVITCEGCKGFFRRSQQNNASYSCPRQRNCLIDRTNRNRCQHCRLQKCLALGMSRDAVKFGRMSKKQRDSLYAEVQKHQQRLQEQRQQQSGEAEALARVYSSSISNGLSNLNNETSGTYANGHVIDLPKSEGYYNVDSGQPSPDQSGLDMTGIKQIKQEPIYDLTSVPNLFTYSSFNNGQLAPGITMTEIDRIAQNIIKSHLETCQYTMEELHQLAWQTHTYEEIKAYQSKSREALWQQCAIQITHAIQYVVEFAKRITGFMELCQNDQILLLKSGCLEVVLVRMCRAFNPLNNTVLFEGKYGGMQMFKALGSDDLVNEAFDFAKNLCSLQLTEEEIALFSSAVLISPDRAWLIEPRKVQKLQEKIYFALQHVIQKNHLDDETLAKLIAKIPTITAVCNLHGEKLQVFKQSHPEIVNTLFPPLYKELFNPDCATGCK
Outline: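 HepG2, transient MRTU transfection (GAL4-UAS reporters, exogenous NR-Gal4 chimeras); 24 h compound exposure; total RNA → RT-PCR → 6-FAM primer extension → HpaI digest → CE fluorescence. Positive direction vs DMSO baseline.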

[12] = target: human RAR-related Orphan Receptor gamma (RORg), RORC (gene 6097) (UniProt P51449); assay: ATG_RORg_TRANS: Attagene TRANS-FACTORIAL HepG2 Assay for human RAR-related Orphan Receptor gamma (RORg) (AID 2283011; active = hit-call score of the fitted dose curve at least 0.9, where 1 is the maximum)
Sequence of human RAR-related Orphan Receptor gamma (RORg), RORC (gene 6097) (P51449 whole entry, looked up, the tested form may be a part): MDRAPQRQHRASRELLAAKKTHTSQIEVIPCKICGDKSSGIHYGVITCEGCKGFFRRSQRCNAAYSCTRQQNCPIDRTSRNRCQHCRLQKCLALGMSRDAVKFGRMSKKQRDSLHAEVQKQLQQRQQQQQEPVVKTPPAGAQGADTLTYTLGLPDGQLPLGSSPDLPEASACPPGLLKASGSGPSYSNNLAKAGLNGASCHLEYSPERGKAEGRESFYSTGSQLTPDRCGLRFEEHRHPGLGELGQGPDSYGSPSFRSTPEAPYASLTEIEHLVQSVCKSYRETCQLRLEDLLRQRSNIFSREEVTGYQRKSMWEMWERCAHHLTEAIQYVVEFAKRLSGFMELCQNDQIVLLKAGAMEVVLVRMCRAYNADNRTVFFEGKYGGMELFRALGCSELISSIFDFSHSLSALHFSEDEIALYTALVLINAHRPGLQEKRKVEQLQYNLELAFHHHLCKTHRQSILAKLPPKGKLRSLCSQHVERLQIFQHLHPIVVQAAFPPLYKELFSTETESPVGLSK
Outline: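 Readout: reporter transcript induction (RT-PCR, fluorescent primer extension, capillary electrophoresis) after 24 h compound exposure of transiently transfected HepG2 cells carrying a RORg-Gal4 chimera and GAL4-UAS reporters; DMSO served as baseline, with increasing signal fitted.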

[13] = target: Cellular tumor antigen p53 (Homo sapiens) (UniProt P04637); assay: ATG_p53_CIS: Attagene CIS-FACTORIAL HepG2 Assay for human p53 Transcription Factor (AID 2282994); conditions: HepG2 p53 cis-element reporter, Attagene mRNA; actives raise or lower the signal
Sequence of Cellular tumor antigen p53 (Homo sapiens) (P04637 whole entry, looked up): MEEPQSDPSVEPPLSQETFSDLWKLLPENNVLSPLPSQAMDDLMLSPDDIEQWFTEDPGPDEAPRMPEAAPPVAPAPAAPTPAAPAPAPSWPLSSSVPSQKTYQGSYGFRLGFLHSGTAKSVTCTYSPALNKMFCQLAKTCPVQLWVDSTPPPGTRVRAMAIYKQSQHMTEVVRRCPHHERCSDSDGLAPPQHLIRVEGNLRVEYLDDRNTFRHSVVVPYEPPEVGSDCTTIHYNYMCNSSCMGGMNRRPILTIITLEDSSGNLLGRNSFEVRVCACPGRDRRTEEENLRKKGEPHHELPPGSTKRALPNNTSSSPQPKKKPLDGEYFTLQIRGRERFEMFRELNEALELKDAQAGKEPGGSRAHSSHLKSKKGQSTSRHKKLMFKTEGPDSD
Outline: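 Endogenous p53 activity read in transiently transfected HepG2 from a cis-element-driven reporter transcript after 24 h exposure. RNA reverse-transcribed, PCR-amplified, fluorescently labelled and sized by capillary electrophoresis; gain or loss fitted against DMSO baseline.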

[14] = BSK_3C_TissueFactor: BioMAP Diversity Plus: 3C Assay for Tissue Factor Biomarker Activity (AID 2282997); conditions: BioMAP 3C HUVEC, tissue factor biomarker readout; actives raise or lower the signal
Outline: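 Readout: Tissue Factor ELISA. Cells: human primary umbilical vein endothelium. Time: 24 h after dosing. Analysis: bidirectional fit, DMSO baseline.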

[15] = BSK_3C_uPAR: BioMAP Diversity Plus: 3C Assay for Urokinase-type plasminogen activator receptor (uPAR) Biomarker Activity (AID 2282998); conditions: BioMAP 3C HUVEC, uPAR biomarker ELISA; actives raise or lower the signal
Outline: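 Cell-surface uPAR on HUVEC (3C system) read by ELISA at 24 h post-treatment, with DMSO as baseline and fitting in both directions. Parallel cultures stained with SRB to flag overt cytotoxicity.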

[16] = BSK_3C_VCAM1: BioMAP Diversity Plus: 3C Assay for Vascular cell adhesion molecule 1 (VCAM1) Biomarker Activity (AID 2282999); conditions: BioMAP 3C HUVEC, VCAM1 ELISA, cytokine-stimulated; actives raise or lower the signal
Outline: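 Vascular primary endothelium (human umbilical vein) was exposed to chemicals and assayed 24 h later. VCAM-1 levels came from ELISA, with DMSO serving as baseline for bidirectional fitting.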

[17] = BSK_4H_Eotaxin3: BioMAP Diversity Plus: 4H Assay for Eotaxin 3 Biomarker Activity (AID 2283000); conditions: primary human endothelial cells (HUVEC); actives raise or lower the signal;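 note: CCL26 protein level quantified by ELISA in parallel with SRB cytotoxicity check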
Outline: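 HUVEC, 24 h post-dose, ELISA for Eotaxin-3/CCL26. Gain or loss of signal fitted bidirectionally vs DMSO baseline.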

[18] = read-out: Intercellular Adhesion Molecule 1 (ICAM1), ICAM1 (gene 3383); assay: BSK_3C_ICAM1: BioMAP Diversity Plus: 3C Assay for Intercellular Adhesion Molecule 1 (ICAM1) Biomarker Activity (AID 2283003); conditions: primary human endothelial cells (HUVEC); actives raise or lower the signal
Outline: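 ELISA read-out of ICAM-1; HUVEC (primary human), 3C system, 24 h post-dosing; bidirectional fit vs DMSO baseline.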

[19] = BSK_3C_Proliferation: Cell Proliferation Assessment in the BioMAP Diversity Plus: 3C Assay (AID 2283006); conditions: primary human endothelial cells (HUVEC);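 for AC50: potency may reflect either rise or fall in cell number versus DMSO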
Outline: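 HUVEC, sub-confluent; 48 h chemical exposure; 10% TCA fix, 0.1% SRB stain, A560 total protein. Gain or loss of signal fitted both directions vs DMSO control.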

[20] = target: human Peroxisome Proliferator-activated Receptor alpha (PPARa), PPARA (gene 5465) (UniProt Q07869); assay: ATG_PPARa_TRANS: Attagene TRANS-FACTORIAL HepG2 Assay for human Peroxisome Proliferator-activated Receptor alpha (PPARa) (AID 2283001; active = hit-call score of the fitted dose curve at least 0.9, where 1 is the maximum)
Sequence of human Peroxisome Proliferator-activated Receptor alpha (PPARa), PPARA (gene 5465) (Q07869 whole entry, looked up, the tested form may be a part): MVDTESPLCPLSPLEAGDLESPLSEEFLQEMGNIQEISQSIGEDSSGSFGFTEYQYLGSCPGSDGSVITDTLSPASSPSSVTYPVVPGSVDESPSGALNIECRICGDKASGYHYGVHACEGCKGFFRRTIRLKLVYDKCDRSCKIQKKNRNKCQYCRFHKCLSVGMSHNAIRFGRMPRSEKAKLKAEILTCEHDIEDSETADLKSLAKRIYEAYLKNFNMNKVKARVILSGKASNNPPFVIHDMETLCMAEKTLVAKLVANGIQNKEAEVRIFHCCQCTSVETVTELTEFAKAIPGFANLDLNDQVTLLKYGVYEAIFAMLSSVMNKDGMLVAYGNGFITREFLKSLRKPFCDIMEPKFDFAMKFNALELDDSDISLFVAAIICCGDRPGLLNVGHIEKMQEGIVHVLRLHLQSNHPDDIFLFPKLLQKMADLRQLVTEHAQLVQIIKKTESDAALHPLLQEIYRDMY
Outline: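 Exposure: 24 h, transiently transfected HepG2 cells. Endpoint: GAL4-UAS reporter mRNA, RT-PCR with capillary electrophoresis fluorescence. Baseline: DMSO; increases fitted.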

## O=C(NC(=O)c1c(F)cccc1F)Nc1ccc(Cl)cc1
[1]
  outcome: inactive
[2]
  outcome: inactive
[3]
  outcome: inactive
[4]
  outcome: inactive
[5]
  AC50: 0.636 µM (active)
[6]
  outcome: inactive

## CCCCC(CC)COC(=O)Cl (centres undefined)
[1]
  outcome: inactive
[2]
  outcome: inactive
[3]
  outcome: inactive
[4]
  outcome: inactive
[7]
  outcome: inactive
[8]
  outcome: inactive
[5]
  outcome: inactive
[9]
  outcome: inactive

## CCCSP(=S)(OCC)Oc1ccc(Cl)cc1Cl (centres undefined)
[1]
  outcome: inactive
[2]
  outcome: inactive
[3]
  AC50: 13.3 µM (active)
[4]
  outcome: inactive
[10]
  outcome: inactive
[5]
  AC50: 24.3 µM (active)
[6]
  AC50: 2.51 µM (active)
[11]
  outcome: inactive
[12]
  outcome: inactive

## O=S(=O)(Oc1ccc(Cl)cc1)c1ccc(Cl)cc1
[1]
  outcome: inactive
[2]
  outcome: inactive
[3]
  AC50: 23.1 µM (active)
[4]
  outcome: inactive
[10]
  outcome: inactive
[5]
  AC50: 27.5 µM (active)
[6]
  AC50: 4.68 µM (active)
[11]
  outcome: inactive

## C1CN2CCN1CC2
[1]
  outcome: inactive
[2]
  outcome: inactive
[3]
  outcome: inactive
[4]
  outcome: inactive
[7]
  outcome: inactive
[5]
  outcome: inactive
[6]
  outcome: inactive
[11]
  outcome: inactive
[12]
  outcome: inactive

## CC(C)CC(C)(c1ccc(O)cc1)c1ccc(O)cc1
[1]
  outcome: inactive
[2]
  outcome: inactive
[3]
  AC50: 11.1 µM (active)
[4]
  AC50: 17 µM (active)
[10]
  outcome: inactive
[7]
  outcome: inactive
[8]
  outcome: inactive
[5]
  AC50: 11.1 µM (active)
[6]
  AC50: 1.47 µM (active)
[9]
  outcome: inactive

## CC(C)=CC1C(C(=O)OCc2cccc(Oc3ccccc3)c2)C1(C)C (centres undefined)
[1]
  outcome: inactive
[3]
  outcome: inactive
[4]
  outcome: inactive
[13]
  outcome: inactive
[14]
  outcome: inactive
[15]
  outcome: inactive
[16]
  outcome: inactive
[17]
  outcome: inactive
[10]
  outcome: inactive
[18]
  outcome: inactive
[7]
  outcome: inactive
[8]
  outcome: inactive
[19]
  AC50: 20 µM (active)
[6]
  AC50: 9.55 µM (active)
[11]
  outcome: inactive
[12]
  outcome: inactive

## O=S1(=O)OC(c2cc(Br)c(O)c(Br)c2)(c2cc(Br)c(O)c(Br)c2)c2ccccc21
[1]
  outcome: inactive
[3]
  AC50: 60.1 µM (active)
[4]
  outcome: inactive
[13]
  AC50: 126 µM (active)
[20]
  outcome: inactive
[10]
  outcome: inactive
[8]
  outcome: inactive
[5]
  AC50: 36.9 µM (active)
[6]
  outcome: inactive
[11]
  outcome: inactive

## O=[N+]([O-])c1cc([As](=O)(O)O)ccc1O
[1]
  outcome: inactive
[2]
  outcome: inactive
[3]
  outcome: inactive
[4]
  outcome: inactive
[10]
  outcome: inactive
[6]
  outcome: inactive
[11]
  outcome: inactive

## COCC(=O)N(c1c(C)cccc1C)[C@H](C)C(=O)OC
[1]
  outcome: inactive
[3]
  outcome: inactive
[4]
  outcome: inactive
[13]
  outcome: inactive
[15]
  outcome: inactive
[16]
  outcome: inactive
[17]
  outcome: inactive
[20]
  outcome: inactive
[18]
  outcome: inactive
[7]
  outcome: inactive
[8]
  outcome: inactive
[19]
  outcome: inactive
[5]
  outcome: inactive
[6]
  AC50: 20.2 µM (active)
[12]
  outcome: inactive

## CCCCOC(=O)COC(=O)c1ccccc1C(=O)OCCCC
[1]
  outcome: inactive
[3]
  outcome: inactive
[4]
  outcome: inactive
[13]
  outcome: inactive
[14]
  outcome: inactive
[15]
  outcome: inactive
[16]
  outcome: inactive
[17]
  outcome: inactive
[20]
  outcome: inactive
[10]
  outcome: inactive
[18]
  outcome: inactive
[19]
  AC50: 26.1 µM (active)
  outcome: inactive
[5]
  AC50: 51.4 µM (active)
[6]
  AC50: 27.4 µM (active)
[12]
  outcome: inactive
